# Rows were chosen to be rich in hits. Some 0.86% of all compounds tested hit in one or more screens of this group.
# NOD2-RIPK2 inh: inhibitors of human NOD2-RIPK2 interaction; O43353; CHO BLA complementation NOD2-RIPK2, CCF4 ratio; inhibition, % at 4.98 µM; actives 0.38% (n = 360,000); AID 624267; in the data active = inhibition above about 21%;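 note: 0% = vehicle only and 100% = reference blocker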
# Target sequence (O43353 whole entry, looked up): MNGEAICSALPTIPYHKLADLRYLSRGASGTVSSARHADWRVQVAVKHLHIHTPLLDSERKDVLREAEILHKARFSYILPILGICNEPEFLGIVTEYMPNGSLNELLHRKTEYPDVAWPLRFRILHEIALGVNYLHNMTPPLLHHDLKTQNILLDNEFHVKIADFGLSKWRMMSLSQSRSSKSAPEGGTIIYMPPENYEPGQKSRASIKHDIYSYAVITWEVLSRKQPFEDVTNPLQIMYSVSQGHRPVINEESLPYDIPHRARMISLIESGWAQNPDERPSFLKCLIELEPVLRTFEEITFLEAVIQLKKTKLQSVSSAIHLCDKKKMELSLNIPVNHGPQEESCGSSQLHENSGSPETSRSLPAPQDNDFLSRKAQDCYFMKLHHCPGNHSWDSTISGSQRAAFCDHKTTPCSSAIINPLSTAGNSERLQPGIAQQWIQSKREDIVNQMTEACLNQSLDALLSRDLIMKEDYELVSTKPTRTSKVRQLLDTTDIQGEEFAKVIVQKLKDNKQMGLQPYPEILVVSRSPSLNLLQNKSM
# TLR4-MyD88 BLA: blocks binding of human TLR4 to MyD88. O00206+Q99836. HeLa CL3-4 TLR4/MyD88 BLA complementation, FRET ratio. inhibition, % at 8.4 µM. actives 0.18% (n = 200,000). AID 861; in the data active = inhibition above about 25%;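 note: 0% = vehicle and 100% = reference inhibitor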
# IDE cell activ: boosts human insulin-degrading enzyme activity in HEK cells; P14735; FAbeta-B cleavage, fluorescence polarization; 0% vehicle, 100% cell-free pure enzyme wells; activation, % at 5.96 µM; actives 0.073% (n = 340,000); AID 493087;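 active = activation above the mean of all tested compounds plus 3 SD, set per screening campaign, cut at about 17% in these data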
# IDE inh: inhibits human insulin-degrading enzyme in HEK cells. FAbetaB cleavage, fluorescence polarization. inhibition, % at 5.59 µM. actives 0.41% (n = 320,000). AID 434962;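 active = percent inhibition above the average of all tested compounds plus 3 SD, set per screening campaign, cut at about 16% in these data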;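 note: IDE supplied by intact live HEK cells; FP after avidin binding of uncleaved biotin substrate so inhibition keeps polarization high; 0% = DMSO wells and 100% = 60 µM reference IDE inhibitor Ii1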
# TLR9-MyD88 block: inhibitors of human TLR9-MyD88 binding | CHO BLA complementation TLR9-MyD88, CCF4 FRET ratio | Q9NR96+Q99836 | inhibition, % at 4.98 µM | actives 0.21% (n = 340,000) | AID 504734;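 active = inhibition above the mean over all tested compounds plus 3 SD, cut at about 21% in these data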;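 note: 0% = DMSO only wells and 100% = clavulanate BLA inhibitor control wells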
# IDE inh confirm: cellular human IDE inhibition, confirmation; inhibition, % at 5.59 µM; actives 51% (n = 1,200); HEK cells, FAbetaB cleavage, fluorescence polarization; shares compounds with IDE inh;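 active = mean inhibition across triplicate wells above the cutoff set by the earlier primary insulin-degrading enzyme screen, cut at about 16% in these data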;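 note: 0% = DMSO wells and 100% = 60 µM reference IDE inhibitor Ii1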
# HEK cytotox: HEK cell cytotoxicity, counter-screen for IDE inhibitors | inhibition, % at 5.59 µM | shares compounds with IDE inh | HEK293 cytotoxicity, ATP luminescence | actives 28% (n = 1,200); in the data active = inhibition above about 22%;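 note: 0% = vehicle wells and 100% = reference cytotoxic drug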
# Active calls of the source: *; · = no result shown.
SMILES,NOD2-RIPK2 inh,TLR4-MyD88 BLA,IDE cell activ,IDE inh,TLR9-MyD88 block,IDE inh confirm,HEK cytotox
CCCn1nc(NC(=O)c2cccs2)c2cc3cc(C)ccc3nc21,15,·,2,-9,9,·,·
CC1(C)Cc2c(sc3c2c(=O)n(Cc2ccccc2)c2nncn32)CO1,3,·,0,·,12,·,·
Cc1ccc(NC(=O)CC2SC3=NCCN3C2=O)cc1 (stereo not drawn),15,-7,-9,-2,6,·,·
CCCN1C=CC(=CC=C(C#N)C#N)C=C1,-18,·,-32,39*,1,47*,6
CCCCCCN1C=C/C(=C\C=C(C#N)C#N)c2ccccc21,-2,1,2,4,-2,·,·
COc1ccc(N(C(C)C(=O)Nc2ccc(S(=O)(=O)N3CCOCC3)cc2)S(C)(=O)=O)cc1 (stereo not drawn),0,-2,-1,4,9,·,·
CCCC(=O)N1CCN(c2nc3ccc(CC)cc3s2)CC1,-7,·,-10,19*,-2,10,21
Cc1ccc(C2C(C#N)=C(N)Oc3cc(N)ccc32)cc1 (stereo not drawn),-1,·,0,6,2,·,·
O=C(CCC(=O)c1ccc(-c2ccccc2)cc1)Nc1cccnc1,1,·,-9,17*,-10,2,15
O=C(Nc1ccc(OC(F)F)cc1)c1ncc(Cl)c(Cl)c1Cl,-5,-4,9,7,-1,·,·
N#C/C(=C/c1ccc(O)c(O)c1)c1nc2ccccc2[nH]1,-1,·,-49,47*,10,93*,9
CCC(=O)NC(c1cccs1)c1cc(Cl)c2ccccc2c1O (stereo not drawn),1,·,1,17*,-24,8,10
CC1(S(=O)(=O)O)CC(=O)c2ccccc2C1=O (stereo not drawn),-16,·,-9,43*,7,116*,29*
O=C(O)c1ccc(N2CCOCC2)c(N2C(=O)C3C4C=CC(C4)C3C2=O)c1 (stereo not drawn),4,6,3,0,-4,·,·
O=C(Nc1cc(F)ccc1F)N1CCN(c2ccnc3cc(Cl)ccc23)CC1,-7,·,-39,22*,-22,9,-3
COC(=O)c1sc(N)c(C(=O)OC)c1CSc1nnc(-c2ccccc2Cl)n1C,0,5,-4,16*,5,5,10
Cc1ccccc1OCCC(=O)N1CCN(S(=O)(=O)c2ccccc2F)CC1,-12,·,0,-4,0,·,·
N#CC1=C(N)SC(N)=C(C#N)C1c1cccc(O)c1,11,3,-9,20*,0,6,10
CCCC1Cc2[nH]c(=O)c(C#N)cc2CO1 (stereo not drawn),-14,·,-10,10,-6,·,·
CCOC(=O)C1CCN(C(=O)COc2ccc3c(C)cc(=O)oc3c2)CC1,0,·,5,3,4,·,·
O=C(CCCN1C(=O)/C(=C\c2ccccc2)SC1=S)N1CCOCC1,-14,·,-2,2,-3,·,·
Cc1cc(C)c([N+](=O)[O-])cc1NCC(=O)N1CCN(c2ccccc2)CC1,14,-2,-10,22*,2,7,3
Cc1ccc2nc(/C(C#N)=C\c3ccc(N4CCOCC4)o3)[nH]c2c1,8,12,-139,48*,8,26*,27*
COCCNC(=O)CN1CCN(C(c2ccccc2)c2ccccc2)CC1,-13,-3,2,-4,-6,·,·
COc1ccc(/C=N/Nc2nnc(-c3ncc[nH]3)c3ccccc23)cc1,1,-2,4,3,-2,·,·
COc1cc(/C=C/C(=O)C2C(=O)C=C(C)OC2=O)cc(OC)c1O (stereo not drawn),13,5,-12,24*,-1,35*,13
CCCc1cc(=O)oc2cc(C)cc(OC(C)C(=O)NCc3ccccn3)c12 (stereo not drawn),-5,·,-3,2,-6,·,·
Clc1ccc2[nH]c3c(NCC4CCCO4)ncnc3c2c1 (stereo not drawn),·,3,·,38*,·,17*,34*
COc1ccc(C(C(=O)Nc2ccc3c(c2)OCCO3)n2c(=O)c(-c3ccco3)nc3ccccc32)cc1 (stereo not drawn),6,·,·,·,·,·,·

# Screens: PubChem BioAssay, The Scripps Research Institute Molecular Screening Center
